Test results published in PubChem BioAssay (NCI).
This is part of a sample that, as a whole, favours compounds with a hit. Of some 83,000 tested, about 20% had one in any assay.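 Interpretation: 100, growth as untreated; towards 0, rising growth inhibition; 0, no net growth; 0 to -100, cell death. Compounds scoring below 10 were considered active.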 Calls of active or inactive are those of the source.

The molecules below were run on HOP-62 NSCLC (assay: NCI-60 one-dose screen, 48 h (100 = growth as untreated, 0 = no growth, -100 = all killed)). Details: 10 µM unless noted.

| Structure (SMILES) | growth |
| --- | --- |
| FC(F)(F)c1cc(-c2nnc3n2N=C(Cl)CS3)cc(C(F)(F)F)c1 | 98.5% (inactive) |
| COc1ccc(/C=C/c2nc3ccccc3c(=O)n2-c2ccc(C#Cc3ccc(C(C)(C)C)cc3)cc2C)c(OC)c1 | 112% (inactive) |
| Cc1cc(O)c2cc3c(O)c(O)ccc3cc2c1 | 120% (inactive) |
| COc1ccc(-c2nc3ccccc3n3cccc23)cc1 | 116% (inactive) |
| CCOC(=O)c1cc(C(=O)OCC)c(C)nc1C | 102% (inactive) |
| CN1C(=O)N(C)C2C1NN=c1s/c(=C\c3ccc(Br)cc3)c(=O)n12 (centres undefined) | 32.4% (inactive) |
| O=C1OCC2=C1C(c1ccccc1)c1cc3c(cc1N2CCO)OCO3 (centres undefined) | 40.3% (inactive) |
| CCC1N=C(N)N=C(N)N1c1ccc(Cl)cc1 (centres undefined) | 102% (inactive) |
| COc1cc(OC)cc(-c2ccc(-c3ccc(C(=N)N)s3)s2)c1 | -88.1% (active) |
| Cc1cccc(N=NC(=S)NNc2cccc(C)c2)c1 | 101% (inactive) |
| CCn1c(Cc2ccccc2Nc2c(Cl)cccc2Cl)nnc1SCC(=O)Nc1cccc(OC)c1 | 94.2% (inactive) |
| NC(=S)N1N=C(c2ccc(Cl)cc2)CC1c1cc2ccccc2[nH]c1=O (centres undefined) | 102% (inactive) |
| CC(C)c1nc2ccccc2n1CC(=O)N/N=C/c1cccc(O)c1 | 97.4% (inactive) |
| COc1ccc(Oc2nc(Nc3ccc(N4CCOCC4)cc3)ncc2NC(=O)Nc2cccc(OC)c2)cc1 | 64.7% (inactive) |
| Clc1cccc(CNc2c3ccccc3nc3ccccc23)c1 | 45.5% (inactive) |
| O=C1OCC2=C1C(c1ccccc1)c1cc3c(cc1N2CCO)CCC3 (centres undefined) | 20.9% (inactive) |
| C=C1C(=O)O[C@H]2[C@H]1CC/C(COC(=O)NCc1[nH]nc3ccccc13)=C\CC[C@@]1(C)O[C@@H]21 | 48.6% (inactive) |
| CC(=O)Oc1c(Cl)c(Cl)c(Cl)c(Cl)c1Cl | 95.9% (inactive) |
| CC(=O)Nc1c(Br)cc2c(c1Br)Cc1cc(Br)ccc1-2 | 29.1% (inactive) |
| Cc1ccc(C(CN(C)C)C(=O)c2ccccc2)cc1 (centres undefined) | 101% (inactive) |

| Structure (SMILES) | growth |
| --- | --- |
| CCOC(=O)C(CCCCC(NC(C)=O)(C(=O)OCC)C(=O)OCC)(NC(C)=O)C(=O)OCC | 102% (inactive) |
| O=[N+]([O-])c1ccc(SSc2ccc([N+](=O)[O-])cc2Cl)c(Cl)c1 | 112% (inactive) |
| COc1cc(/C=C2\CN(C(=O)OC(C)(C)C)C/C(=C\c3ccc(O)c(OC)c3)C2=O)ccc1O | 98% (inactive) |
| O=S1(=O)NCCN1CCNc1nccc(-c2c(-c3cccc(O)c3)nc3sccn23)n1 | 115% (inactive) |
| CNCCCn1c2c(c3ccc(Cl)cc3c1=O)C(=O)c1cc(OC)cnc1-2 | 17.6% (inactive) |
| O=C(/C=C/c1ccccc1)c1c[nH]c2ccccc2c1=O | 23.6% (inactive) |
| N=C(N)c1ccc(-c2ccc(-c3ccco3)o2)cc1F | 32.2% (inactive) |
| C[C@@H]1N=C(c2ccc3ccccc3c2)Nc2nc3ccccn3c2C1=O | 36.7% (inactive) |
| COc1ccc2[nH]cc(C3(c4c[nH]c5ccc(OC)cc45)C(=O)Nc4ccc(F)cc43)c2c1 | 83.3% (inactive) |
| CC(=O)Nc1ccc(/C=N/N2CCCCCC2)cc1 | 95.2% (inactive) |
| COc1cc(-c2nn(C(=O)NCCN3CCN(C)CC3)cc2-c2ccncc2)ccc1Cl | 41.6% (inactive) |
| COc1cc(C2CC(=O)Nc3c2cnn3C)cc(OC)c1OC (centres undefined) | 98.2% (inactive) |
| COc1cc2c(c(OC)c1O)C(=O)C(OC)C(c1ccc(O)c(O)c1)O2 (centres undefined) | 42.3% (inactive) |
| CCOC(=O)C1C(=O)C=C(c2ccccc2)CC1c1sc(N(C)Cc2ccccc2)nc1Cl (centres undefined) | 85.6% (inactive) |
| CC(C)[C@@H]1C=C2CC[C@H]3[C@](C)(CN)CCC[C@]3(C)[C@H]2CC1 | 59.8% (inactive) |
| CC1(C)CN(CCNc2nccc(-c3c(-c4cccc(O)c4)nc4sccn34)n2)S(=O)(=O)N1 | 89.1% (inactive) |
| CCNC(=O)c1ccc2c(c1)nc(-c1ccc(Cl)cc1)n2-c1cc(C(C)(C)C)[nH]n1 | 47.3% (inactive) |
| CCc1c(C)c2ccc(O)c(-c3cc(-c4ccccc4)c(C#N)c(=O)[nH]3)c2oc1=O | 89.4% (inactive) |
| C=C(C)[C@@H]1CC[C@]2(C(=O)NS(=O)(=O)c3ccccc3)CC[C@]3(C)[C@H](CC[C@@H]4[C@@]5(C)CC[C@H](OC(=O)NS(=O)(=O)c6ccccc6)C(C)(C)[C@@H]5CC[C@]43C)[C@@H]12 | -13.4% (active) |
